Test results from article PMC7819943, “Rice protein-binding microarrays: a tool to detect cis-acting elements near promoter regions in rice”.
Whole data set: some 39,000 sequences, median “fluorescence intensity (a.u.)” near 4,300, cut for the highest 2% near 39,000. This is one part of a sample in which the highest values are shown more often than they occur.

Biological target: T1, OsSMF1 (Oryza sativa, UniProt Q6ZLB0 1-436)
T1 sequence: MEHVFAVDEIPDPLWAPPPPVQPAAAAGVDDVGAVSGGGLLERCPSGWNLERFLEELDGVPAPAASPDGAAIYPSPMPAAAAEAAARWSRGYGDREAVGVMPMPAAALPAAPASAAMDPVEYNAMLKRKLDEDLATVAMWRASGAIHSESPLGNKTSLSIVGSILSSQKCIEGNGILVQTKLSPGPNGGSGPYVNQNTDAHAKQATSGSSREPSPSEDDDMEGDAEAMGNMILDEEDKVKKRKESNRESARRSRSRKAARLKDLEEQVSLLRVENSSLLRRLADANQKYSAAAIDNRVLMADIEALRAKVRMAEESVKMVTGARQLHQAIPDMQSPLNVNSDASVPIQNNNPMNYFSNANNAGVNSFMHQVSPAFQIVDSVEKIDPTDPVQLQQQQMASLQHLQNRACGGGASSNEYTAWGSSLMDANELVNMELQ
Experiment: protein-binding microarray (RPBM); PBS, 2% BSA, 51.3 ng/ul salmon testes DNA, 50 uM zinc acetate, 200 nM TF, 25 C, 1 h; high values mean tight binding
Settings: protein: recombinant; tags: N-terminal polyhistidine and DsRed monomer fusion (pET32a); chain copies: 2; label: CyDye5-dUTP incorporated in the synthesized complementary strand; 3' TTTTT single-stranded linker to array surface; dsDNA, one strand shown
In short: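 Using Ni–NTA, transcription factors fused N-terminally to polyhistidine and DsRed were purified after expression in E. coli BL21-CodonPlus. These were incubated at 200 nM with a blocked, double-stranded custom Agilent array for 1 h at 25 °C in a buffer containing 50 µM zinc acetate, and the array was washed. The binding signal is per-feature fluorescence intensity (arbitrary units) on an Axon 4000B scanner.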

| Sequence | binding signal |
| --- | --- |
| GGGCAGCGTGTACAAGCCGGACAACGTGTCGCCGCCGGAGCGGAGTCACCTAGTGCAG | 3340 fluorescence intensity (a.u.) |
| CGTGAAAGTGCTTCGAAAGGTGTCAGCAGGTGCGCGGAGCCGGAGTCACCTAGTGCAG | 3530 fluorescence intensity (a.u.) |
| GCGGCTTCTCGCCGGCGGCGACCACCACCCGTCACCCACCCGGAGTCACCTAGTGCAG | 3380 fluorescence intensity (a.u.) |
| TTTGAAACCCCTCCTCCTCCTCCTTCCCCAACACACAATCCGGAGTCACCTAGTGCAG | 3250 fluorescence intensity (a.u.) |
| CTGTTATCTTTCAATAAACCAAGGGAATTTTAGTTTGTTCCGGAGTCACCTAGTGCAG | 33200 fluorescence intensity (a.u.) |
| ATTTTGACTGATGTGACGTTTGCGTGGCTGGTTTGATTAGCGGAGTCACCTAGTGCAG | 4770 fluorescence intensity (a.u.) |
| AGCTTCATCTGCAATCCTCCGCTGATCTCTCCCTGTCCGGCGGAGTCACCTAGTGCAG | 3940 fluorescence intensity (a.u.) |
| GTAGTACCATGTATTAGATGGACTTCTCCACGTTTCTCTGCGGAGTCACCTAGTGCAG | 4980 fluorescence intensity (a.u.) |
| CATGCAGTCAATAGTGTGACTGTAACTTAAACGGTCACACCGGAGTCACCTAGTGCAG | 3750 fluorescence intensity (a.u.) |
| CCACACACTTATGAACACGAGTACAGCCGATGCCCTATAACGGAGTCACCTAGTGCAG | 3390 fluorescence intensity (a.u.) |
| ACATCCACAACCATCTCCACCTCACCTCGTCCATCGTCTCCGGAGTCACCTAGTGCAG | 6010 fluorescence intensity (a.u.) |
| GCTTGCGCCAAAACCAAACATAGAGCAGCAATAGAGAGGACGGAGTCACCTAGTGCAG | 3610 fluorescence intensity (a.u.) |
| TCTCTCTTCACGGGAGGGCAGTGTGGTTTTGGTCGGATTCCGGAGTCACCTAGTGCAG | 3530 fluorescence intensity (a.u.) |
| GCGCTGCCACGAGTGCCCGCGTCATCCCGTCCCCTCGCACCGGAGTCACCTAGTGCAG | 6120 fluorescence intensity (a.u.) |
| CCTTCCGTTCGACGCGACACGCGAGTCATTGCTGCCACCACGGAGTCACCTAGTGCAG | 3680 fluorescence intensity (a.u.) |
| ACAGGAGCACCATCAACAGCTGACAACTTGGCATTGGTATCGGAGTCACCTAGTGCAG | 3680 fluorescence intensity (a.u.) |
| TCGTGCTACAGATCTATAGCACACTACTCTTCTCTCTCTTCGGAGTCACCTAGTGCAG | 3370 fluorescence intensity (a.u.) |
| GAATCTACTGGGCATTTCGTCAAACAGCTCATCTGCGCCCCGGAGTCACCTAGTGCAG | 3590 fluorescence intensity (a.u.) |
| AGATCATTAGTTAGCACATATCATCCACATCATCCTATTTCGGAGTCACCTAGTGCAG | 5980 fluorescence intensity (a.u.) |
| CCTCCTCGCTGCCCAGCCACCGCCGCCCTCCCGTCCCGCGCGGAGTCACCTAGTGCAG | 3490 fluorescence intensity (a.u.) |
| CCCCGCTTCGCCGCCGGCCGCCTCTCTCTTCTCAAGAGTCCGGAGTCACCTAGTGCAG | 3340 fluorescence intensity (a.u.) |

| Sequence | binding signal |
| --- | --- |
| GGCGCCGTGCCGTAATCCATCTCCTCCGTCGTCCAACCTCCGGAGTCACCTAGTGCAG | 44900 fluorescence intensity (a.u.) |
| TGACATGTGGGGCCCACGCTGACTCAGCCGCCACGTCAGACGGAGTCACCTAGTGCAG | 19600 fluorescence intensity (a.u.) |
| AATGCCAAGTGGCAGCCTATGAGCGTTTGTAGCATGCCATCGGAGTCACCTAGTGCAG | 41200 fluorescence intensity (a.u.) |
| GATCACTGTACTGTACAGAGGCTAGCTCTAGCTAGGTAGCCGGAGTCACCTAGTGCAG | 26000 fluorescence intensity (a.u.) |
| CAAACCACAGTGTTCCACGTCATCATCAATTGACAGCCGTCGGAGTCACCTAGTGCAG | 37800 fluorescence intensity (a.u.) |
| TGTTTAATAATAAATTTAGTAACATCAATTTTACATGATTCGGAGTCACCTAGTGCAG | 46100 fluorescence intensity (a.u.) |
| CGAGGATTTGAGATCTGAGATGGCACGGACACTAGACAACCGGAGTCACCTAGTGCAG | 3440 fluorescence intensity (a.u.) |
| ACTCCGGTTTTATCCGACGTGGCAGCTGACTCAGCATGGGCGGAGTCACCTAGTGCAG | 44300 fluorescence intensity (a.u.) |
| GATTTTATTCGACGTGTCAGCTGACTCAGATGGTCGGTAGCGGAGTCACCTAGTGCAG | 39100 fluorescence intensity (a.u.) |
| ATTATTTAAGTGATGATATGTAAATAACGAGTGAAGTTTTCGGAGTCACCTAGTGCAG | 3400 fluorescence intensity (a.u.) |
| TGGGAGAGGGTAGTAGGTGGGCCGAGGTACACACGTGGGGCGGAGTCACCTAGTGCAG | 5560 fluorescence intensity (a.u.) |
| TACACTGGTGGATGTGAATCATTGGAATGCATGCCTCCTGCGGAGTCACCTAGTGCAG | 3810 fluorescence intensity (a.u.) |
| TACTTAGTAGCTAGGAGCTATATTGGTTGGAAAGGAGCGCCGGAGTCACCTAGTGCAG | 51200 fluorescence intensity (a.u.) |
| AAACTTATTTGGCCATGGTGTCATCGGGGTTGGCGTTTAGCGGAGTCACCTAGTGCAG | 3860 fluorescence intensity (a.u.) |
| ATCTTTAGTCCCGGATTGGTAGTTCCGGTTTGAAAACCGGCGGAGTCACCTAGTGCAG | 3760 fluorescence intensity (a.u.) |
| TGGTCACTGCAGCAGGTTCAGGACAAAGCAACCTGTTTCTCGGAGTCACCTAGTGCAG | 3600 fluorescence intensity (a.u.) |
| TACAACTACGGCCCTCCGCAGCCACAGGCGCCGCCGCCGCCGGAGTCACCTAGTGCAG | 3340 fluorescence intensity (a.u.) |
| GCGCTGACGTGTCGCTATCCTACTGGAACACACCACGTCACGGAGTCACCTAGTGCAG | 46500 fluorescence intensity (a.u.) |
| CGCTACCGTGGCATGCCACGTCACCGGATGGAGCGGGTCGCGGAGTCACCTAGTGCAG | 20100 fluorescence intensity (a.u.) |
| GGGCCTCCCCTCCTCCCTTCGCTGGCGAGAGGACGGAGACCGGAGTCACCTAGTGCAG | 3400 fluorescence intensity (a.u.) |
| CCTGCATGCGTGGCTGCGCTCACTGTCGTTATTTGCTTTACGGAGTCACCTAGTGCAG | 5080 fluorescence intensity (a.u.) |
